Assay outcomes from PubChem.
NPC1 promoter act: activators of NPC1 promoter; AID 485313; 2.4% of 320,000 active; Potency, µM (titrated, usually from 9.22 µM), for inactives: top-dose activation, usual class: activators; Huh7 NPC1 promoter luciferase reporter, 24 h; note: % of control where 0% means no effect; nearly all actives have a fitted effect of over 60% in size
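Compounds in DMSO were transferred onto Huh7 NPC1-luciferase reporter cells pre-incubated 2 h; after 24 h at 37 °C, Amplite reagent was dispensed and luminescence recorded 10 min later.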
ELG1 genotoxic: induces genotoxicity in HEK293T cells with luciferase-tagged ELG1. HEK293T ELG1-luciferase reporter, luminescence, 16 h. AID 504466. Potency, µM (highest dose often 46 µM), for the others: top-dose activity change, positive = activation, actives largely listed as activators. 1.3% of 330,000 active; note: % of control where 0% means no effect; nearly all actives have a fitted effect of over 60% in size
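After overnight (16 hr) compound treatment at 37 °C, ELG1-luciferase HEK293T cells were lysed with ONE-Glo; luminescence quantified 30 min later at room temperature.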
ELG1 DNA repair: inhibitors of ELG1-dependent DNA repair in HEK293T cells. HEK293T ELG1-luciferase reporter, luminescence, 16 h; DNA damage induced by 5-fluorouridine. Potency, µM (titrated, usually from 46.1 µM), inactives show at the top dose activity change, negative = inhibition, actives largely listed as inhibitors. 2.3% of 330,000 active. AID 504467; note: % is set by controls: 0 for no effect and ±100 for the full control effect; nearly all actives have a fitted effect of over 55% in size
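Overnight (16 hr) co-exposure of 2,000 cells/well to 5-fluorouridine and compound at 37 °C preceded detection. Luciferase was quantified via ONE-Glo luminescence; loss of signal denotes inhibition.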
FLuc counter: firefly luciferase modulation, counter-screen for miR-21 project; 6.9% of 360,000 active; AID 588342; Potency, µM (doses to about 57.5 µM), inactives show at the top dose activity change, negative = inhibition, actives largely listed as inhibitors; purified FLuc, Km substrates, luminescence inhibition; P08659;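 note: plate controls were vehicle for no effect and reference inhibitor for full effect; nearly all actives have a fitted effect of over 55% in size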
Target sequence (P08659 whole entry, looked up): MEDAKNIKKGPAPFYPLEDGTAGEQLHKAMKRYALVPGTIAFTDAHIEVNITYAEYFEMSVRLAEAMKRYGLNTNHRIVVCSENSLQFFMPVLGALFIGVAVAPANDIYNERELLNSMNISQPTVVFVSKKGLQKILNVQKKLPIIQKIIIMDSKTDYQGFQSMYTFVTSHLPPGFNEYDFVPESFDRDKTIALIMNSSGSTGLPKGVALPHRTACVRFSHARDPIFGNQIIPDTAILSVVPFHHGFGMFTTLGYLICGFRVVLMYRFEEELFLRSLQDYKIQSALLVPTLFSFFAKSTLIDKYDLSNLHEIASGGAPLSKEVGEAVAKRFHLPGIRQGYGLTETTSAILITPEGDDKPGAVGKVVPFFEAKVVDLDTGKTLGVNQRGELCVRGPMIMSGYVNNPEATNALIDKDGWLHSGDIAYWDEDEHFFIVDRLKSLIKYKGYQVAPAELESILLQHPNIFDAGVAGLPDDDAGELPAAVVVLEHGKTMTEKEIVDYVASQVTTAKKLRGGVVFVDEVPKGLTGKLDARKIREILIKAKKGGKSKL
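Biochemical qHTS of compounds, final roughly 60 µM downward over six points, against 10 nM purified firefly luciferase using Km concentrations of substrates (10 uM D-luciferin, 10 uM ATP) in Tris acetate pH 7.5 buffer; luminescence output.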
SMN2 splice up: increases expression of the SMN2 splice variant | 2.8% of 210,000 active | AID 1458 | HEK293 SMN2-luciferase splicing reporter, luminescence, 30-36 h | Potency, µM (highest dose often 46.1 µM), for the others: at the highest dose activity change, positive = activation, hits mostly activators; note: % of control where 0% means no effect; nearly all actives have a fitted effect of over 55% in size
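HEK293 cells carry an SMN2 […]–luciferase reporter in which exon 7 inclusion puts luciferase in frame. Cells were plated 10-12 h before compound addition, then incubated 30-36 h at 37C. ONE-Glo luminescence was read; sodium butyrate at 4.5 mM final served as control.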
Rab9 prom act: activators of Rab9 promoter. Huh7 Rab9 promoter-luciferase reporter, luminescence, 24 h. 2.8% of 320,000 active. Potency, µM (series often up to 9.22 µM), inactives show at the top dose activation, negative = inhibition, usual class: activators; note: % of control where 0% means no effect; nearly all actives have a fitted effect of over 60% in size
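Luminescence read-out: Huh7 cells stably expressing Rab9-luciferase, treated 24 h with compound at 37 °C, then lysed with luciferase reagent for 10 min at ambient before reading.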
The depositor's hits bear a star; ? = inconclusive; · = no result given; ! = not active in a repeat; [ ] = another dose, or the depositor's remark. A selection: hits, their analogues and other compounds. The true share with any hit is near 9.3%. Calls come from the whole dose curve; as a rule, active = well fitted curve in the direction sought with a large enough effect; inconclusive = small, poorly fitted or top-dose-only effect, or another doubt; inactive = no such curve, though single readings can be large; an effect the other way counts as inactive or inconclusive. Potency is the fitted concentration of half-maximal effect.

SMILES	NPC1 promoter act	ELG1 genotoxic	ELG1 DNA repair	FLuc counter	SMN2 splice up	Rab9 prom act
Cc1ccc(S(=O)(=O)Oc2ccccc2/C=N/Nc2ccc(C(=O)O)cc2)cc1	0%	0%	?	19µM*	·	16%
CCOC(=O)c1cnc(-n2nc(C)cc2C)nc1Nc1ccc2c(c1)OCO2	1%	-2%	?	3%	-3%	3%
Cc1ccc(C)c2[nH]c(=O)c(CN(Cc3ccco3)C(=S)NCC3CCCO3)cc12 (stereo unspecified)	-6%	-8%	23µM*	1%	·	-7%
CCOC(=O)N1CCN(Cc2nc3c(c(=O)n(C)c(=O)n3C)n2Cc2cccc(C)c2)CC1	4%	1%	18µM*	-3%	-11%	7%
Cc1cccc(C(=O)N/N=C/c2ccc3c(c2)OCO3)n1	7%	6%	21%	?	-1%	7%
O=C(NCc1ccco1)C(c1ccccc1)N(C(=O)Cc1cccs1)c1ccccc1F (stereo unspecified)	-2%	-5%	18µM*	-1%	-23%	-1%
Cc1ccccc1C(=O)O/N=C(\N)c1ccncc1	?	?	?	4.3µM*	·	3.2µM*
Cc1cccc(N=C2NN=C(c3ccccc3F)CS2)c1C	?	18%	?	19µM*	26%	?
Cc1c(C)c2ccc(OCC(=O)N3CCC(C(=O)O)CC3)cc2oc1=O	-1%	-1%	13%	19µM*	·	-1%
O=C(Nc1nc(-c2nc3ccccc3s2)cs1)c1ccc(S(=O)(=O)N2CCOCC2)cc1	3.2µM*	-13%	?	?	·	4.5µM*
O=C(OCC(=O)N1CCCCCC1)c1ccc[nH]c1=O	·	0%	12%	·	·	·
CCOC(=O)C1CCN(C(=O)CCS(=O)(=O)c2ccc3c(c2)CC(C)N3C(=O)CC)CC1 (stereo unspecified)	-2%	0%	-4%	2%	-15%	-7%
O=C(O)C1CC(=O)N(c2ccc(OCc3ccc(Cl)cc3Cl)cc2)C1 (stereo unspecified)	-2%	2%	8%	17µM*	10%	-5%
COc1ccc(N2CCN(C(=O)CN(c3ccc(Br)cc3)S(C)(=O)=O)CC2)cc1	1%	0%	-14%	-1%	-31%	2%
CSc1ccc(/C=N/NC(=O)CN2CCN(Cc3ccccc3Cl)CC2)cc1	1%	0%	-20%	-10%	·	-4%
CCc1ccc(NC(=O)C(NS(=O)(=O)c2ccc3c(c2)CCN3C(C)=O)C(C)C)cc1 (stereo unspecified)	-20%	1%	17%	-2%	·	5%
CCNc1nc(NCC)nc(N/N=C/c2ccc(O)c(O)c2)n1	26%	?	?	21µM*	?	?
O/N=C/c1ccc2ccccc2n1	?	?	?	?	·	2.8µM*
O=C1N[C@@H](Cc2c[nH]c3ccccc23)COC(=O)[C@@H](Cc2ccc(F)cc2)CC/C=C/C[C@@H]1CC(=O)N(CCO)Cc1ccccc1	·	-12%	21µM*	·	·	·
O=C1/C(=C/c2ccccc2[N+](=O)[O-])COc2ccccc21	-23%	-21%	?	17µM*	-86%	-15%
CCCNc1c(NS(=O)(=O)c2c(F)c(F)c(F)c(F)c2F)c(=O)oc2ccccc12	-3%	-10%	-13%	-2%	·	0%
Cc1ccc(C(=O)c2ccccc2C(=O)OCC(=O)N2CC(C)CC(C)C2)cc1 (stereo unspecified)	0%	-1%	18µM*	2%	·	-6%
Cc1nnc(SCC(=O)Nc2nc3c(s2)CC(C)CC3)s1 (stereo unspecified)	?	?	12%	?	-60%	?
O=C(NNC(=S)NC(=O)c1cccnc1)c1ccc(F)cc1	-2%	1%	?	-7%	·	-2%
COc1ccc(NC(=O)Cn2c(SCc3cc(C)ccc3C)nc3ccncc32)c(OC)c1OC	·	·	·	-6%	-6%	·
SMILES	NPC1 promoter act	ELG1 genotoxic	ELG1 DNA repair	FLuc counter	SMN2 splice up	Rab9 prom act
Cc1ccc(C(=O)/C=C/NCc2ccc(F)cc2)cc1	-3%	10%	?	17µM*	29%	5%
COCC(C)n1c(C)cc(C(=O)COC(=O)c2ccc(N3CCCC3=O)cc2)c1C (stereo unspecified)	-5%	-4%	?	-15%	-8%	-1%
COc1ccc(NC(=O)CN(C)C(=O)c2cc3c(s2)CCC(C)C3)cc1 (stereo unspecified)	-4%	10%	12%	15µM*	·	4%
Cc1ccc(C)c(OCCC(=O)OCC(=O)NCc2ccccc2)c1	-2%	1%	0%	1%	·	-6%
O=C(Nc1ccccc1)Nc1ccccc1C(=O)NCc1ccccc1	5%	1%	?	21µM*	1%	15%
O=C(CSc1ncnc2nc[nH]c12)c1ccccc1	2.8µM*	1%	?	21µM*	11µM*!	4µM*
Cc1ccsc1C1C(C#N)=C(N)N(N(C)C)C2=C1C(=O)CC(C)(C)C2 (stereo unspecified)	-1%	-7%	-3%	0%	25µM*	-4%
O=C(Nc1cccnc1)c1coc(=O)c2ccccc12	-10%	1%	15%	1%	-4%	-1%
CC(CNC(=O)CCCn1c(=O)c2cccn2c2cccnc21)c1ccccc1 (stereo unspecified)	·	·	·	-11%	·	·
CCOc1ccc(C2C(C#N)=C(N)SC(N)=C2C#N)c(OCC)c1	-2%	2%	6%	-1%	-1%	15%
CC1CCCN(C(=O)COc2ccc(-c3ccccc3)cc2)C1 (stereo unspecified)	1%	7%	-4%	?	14%	16%
Cc1ccc2sc(-c3ccc(NC(=O)CCN4C(=O)c5ccccc5C4=O)cc3)nc2c1	0.5µM*	4.6µM*	?	11µM*	0.4µM*	0.28µM*
COc1cccc(N2CCN(C(=O)C3CCCN(c4ncnc5c4nc4n5CCCCC4)C3)CC2)c1 (stereo unspecified)	-2%	-13%	3.3µM*	4%	·	-3%
O=C1CCC(=O)N1CNc1ccc(Oc2ccccc2)cc1	·	·	·	-7%	11%	·
CCC(CC)C(=O)Nc1cccc(-c2cn3cccnc3n2)c1	·	·	·	-8%	·	·
